Results as given in ChEMBL document CHEMBL1961873, “Compounds: GSK PKIS; Assays: Nanosyn kinase panel” (2012).

Tests used:
[1] = target: Calcium/calmodulin-dependent protein kinase type II subunit alpha (Homo sapiens) (UniProt Q9UQM7); details: at 1 µM;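 note: reported value is a mean percent inhibition of CAMK2A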
[2] = target: Calcium/calmodulin-dependent protein kinase type II subunit delta (Homo sapiens) (UniProt Q13557); details: at 0.1 µM
[3] = target: Calcium/calmodulin-dependent protein kinase type II subunit delta (Homo sapiens) (UniProt Q13557); details: at 1 µM
[4] = target: T1, Calcium/calmodulin-dependent protein kinase type IV (Homo sapiens) (UniProt Q16566); details: at 0.1 µM
T1 sequence (whole entry): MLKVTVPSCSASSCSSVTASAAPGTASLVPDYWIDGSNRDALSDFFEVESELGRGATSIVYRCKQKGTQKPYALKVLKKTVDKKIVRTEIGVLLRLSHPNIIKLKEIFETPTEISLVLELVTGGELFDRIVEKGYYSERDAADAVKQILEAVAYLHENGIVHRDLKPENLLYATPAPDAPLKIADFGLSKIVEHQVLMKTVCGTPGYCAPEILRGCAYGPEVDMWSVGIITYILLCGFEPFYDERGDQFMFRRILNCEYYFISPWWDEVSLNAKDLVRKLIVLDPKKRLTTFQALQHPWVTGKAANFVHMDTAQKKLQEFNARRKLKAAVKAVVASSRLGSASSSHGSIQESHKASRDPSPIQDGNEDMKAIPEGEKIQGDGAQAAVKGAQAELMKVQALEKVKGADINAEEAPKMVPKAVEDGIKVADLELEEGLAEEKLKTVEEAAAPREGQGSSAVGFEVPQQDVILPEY

[5] = target: T1, Calcium/calmodulin-dependent protein kinase type IV (Homo sapiens); details: at 1 µM
[6] = target: T2, Serine/threonine-protein kinase Chk1 (Homo sapiens) (UniProt O14757); details: at 0.1 µM
T2 sequence (whole entry): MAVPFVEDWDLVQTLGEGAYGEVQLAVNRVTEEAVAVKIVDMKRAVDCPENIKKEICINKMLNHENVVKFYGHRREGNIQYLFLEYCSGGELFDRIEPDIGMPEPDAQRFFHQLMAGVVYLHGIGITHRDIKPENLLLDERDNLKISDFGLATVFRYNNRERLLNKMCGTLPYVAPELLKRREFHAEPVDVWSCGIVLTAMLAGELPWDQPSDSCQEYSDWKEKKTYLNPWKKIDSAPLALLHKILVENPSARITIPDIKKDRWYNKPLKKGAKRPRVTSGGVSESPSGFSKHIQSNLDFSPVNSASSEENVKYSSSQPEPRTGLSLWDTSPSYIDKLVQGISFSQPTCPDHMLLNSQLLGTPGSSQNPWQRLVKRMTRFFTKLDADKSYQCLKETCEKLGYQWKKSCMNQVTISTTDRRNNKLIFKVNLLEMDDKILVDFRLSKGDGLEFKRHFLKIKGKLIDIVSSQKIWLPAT

[7] = target: T2, Serine/threonine-protein kinase Chk1 (Homo sapiens); details: at 1 µM
[8] = target: Serine/threonine-protein kinase Chk2 (Homo sapiens) (UniProt O96017); details: at 0.1 µM
Chain of Serine/threonine-protein kinase Chk2 (Homo sapiens) (O96017 whole entry): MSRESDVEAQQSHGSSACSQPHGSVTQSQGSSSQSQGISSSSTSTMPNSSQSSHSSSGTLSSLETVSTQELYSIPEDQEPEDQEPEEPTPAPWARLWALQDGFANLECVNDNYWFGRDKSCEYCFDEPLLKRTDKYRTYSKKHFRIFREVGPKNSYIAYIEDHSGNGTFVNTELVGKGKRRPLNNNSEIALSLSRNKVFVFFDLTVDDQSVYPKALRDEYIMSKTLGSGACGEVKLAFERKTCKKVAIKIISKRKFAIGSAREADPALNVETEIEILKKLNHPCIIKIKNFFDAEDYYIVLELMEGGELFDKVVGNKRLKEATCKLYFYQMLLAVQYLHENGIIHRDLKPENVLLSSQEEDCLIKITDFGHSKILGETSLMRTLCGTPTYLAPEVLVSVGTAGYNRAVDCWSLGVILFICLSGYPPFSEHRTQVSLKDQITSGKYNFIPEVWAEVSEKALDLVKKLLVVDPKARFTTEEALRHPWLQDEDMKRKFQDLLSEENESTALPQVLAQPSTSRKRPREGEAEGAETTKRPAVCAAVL

[9] = target: Serine/threonine-protein kinase Chk2 (Homo sapiens) (UniProt O96017); details: at 1 µM
[10] = target: Death-associated protein kinase 1 (Homo sapiens) (UniProt P53355); details: at 0.1 µM
Chain of Death-associated protein kinase 1 (Homo sapiens) (P53355 whole entry, looked up): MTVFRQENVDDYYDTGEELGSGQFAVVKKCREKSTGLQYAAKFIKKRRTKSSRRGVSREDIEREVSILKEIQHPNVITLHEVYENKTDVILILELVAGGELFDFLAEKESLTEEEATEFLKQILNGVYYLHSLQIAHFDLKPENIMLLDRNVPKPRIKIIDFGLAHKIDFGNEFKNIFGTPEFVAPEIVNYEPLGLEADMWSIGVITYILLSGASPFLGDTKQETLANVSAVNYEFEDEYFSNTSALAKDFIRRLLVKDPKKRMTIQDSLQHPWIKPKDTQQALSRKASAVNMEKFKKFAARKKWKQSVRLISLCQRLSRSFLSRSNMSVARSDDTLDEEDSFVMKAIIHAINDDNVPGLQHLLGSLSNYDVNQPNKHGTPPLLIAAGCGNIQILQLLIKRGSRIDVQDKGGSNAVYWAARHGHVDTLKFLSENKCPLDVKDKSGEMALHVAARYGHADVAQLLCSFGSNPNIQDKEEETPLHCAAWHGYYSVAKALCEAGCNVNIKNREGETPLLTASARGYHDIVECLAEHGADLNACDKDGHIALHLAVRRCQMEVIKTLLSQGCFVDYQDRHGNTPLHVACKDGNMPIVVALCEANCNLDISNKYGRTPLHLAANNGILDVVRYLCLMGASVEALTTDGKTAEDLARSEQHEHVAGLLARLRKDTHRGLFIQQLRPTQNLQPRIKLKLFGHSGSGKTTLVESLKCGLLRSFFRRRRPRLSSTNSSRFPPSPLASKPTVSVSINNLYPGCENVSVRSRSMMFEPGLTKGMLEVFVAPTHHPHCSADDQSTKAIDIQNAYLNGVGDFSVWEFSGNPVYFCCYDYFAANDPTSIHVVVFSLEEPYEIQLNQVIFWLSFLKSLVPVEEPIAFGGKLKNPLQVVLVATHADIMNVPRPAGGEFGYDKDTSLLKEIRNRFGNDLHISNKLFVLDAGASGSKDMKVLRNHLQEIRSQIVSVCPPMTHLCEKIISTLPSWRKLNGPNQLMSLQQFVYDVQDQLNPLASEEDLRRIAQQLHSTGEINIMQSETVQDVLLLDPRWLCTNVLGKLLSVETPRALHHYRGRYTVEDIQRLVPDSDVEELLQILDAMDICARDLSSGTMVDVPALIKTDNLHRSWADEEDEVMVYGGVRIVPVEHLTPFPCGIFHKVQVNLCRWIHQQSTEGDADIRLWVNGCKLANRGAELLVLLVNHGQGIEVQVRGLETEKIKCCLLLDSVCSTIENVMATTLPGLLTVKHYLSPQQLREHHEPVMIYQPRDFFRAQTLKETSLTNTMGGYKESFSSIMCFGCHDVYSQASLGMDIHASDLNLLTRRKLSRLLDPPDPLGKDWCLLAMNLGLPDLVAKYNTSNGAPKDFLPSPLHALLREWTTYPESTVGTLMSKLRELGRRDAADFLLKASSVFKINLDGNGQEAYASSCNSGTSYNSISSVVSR

[11] = target: Death-associated protein kinase 1 (Homo sapiens) (UniProt P53355); details: at 1 µM
[12] = target: T3, Serine/threonine-protein kinase DCLK2 (Homo sapiens) (UniProt Q8N568); details: at 0.1 µM
T3 sequence (whole entry): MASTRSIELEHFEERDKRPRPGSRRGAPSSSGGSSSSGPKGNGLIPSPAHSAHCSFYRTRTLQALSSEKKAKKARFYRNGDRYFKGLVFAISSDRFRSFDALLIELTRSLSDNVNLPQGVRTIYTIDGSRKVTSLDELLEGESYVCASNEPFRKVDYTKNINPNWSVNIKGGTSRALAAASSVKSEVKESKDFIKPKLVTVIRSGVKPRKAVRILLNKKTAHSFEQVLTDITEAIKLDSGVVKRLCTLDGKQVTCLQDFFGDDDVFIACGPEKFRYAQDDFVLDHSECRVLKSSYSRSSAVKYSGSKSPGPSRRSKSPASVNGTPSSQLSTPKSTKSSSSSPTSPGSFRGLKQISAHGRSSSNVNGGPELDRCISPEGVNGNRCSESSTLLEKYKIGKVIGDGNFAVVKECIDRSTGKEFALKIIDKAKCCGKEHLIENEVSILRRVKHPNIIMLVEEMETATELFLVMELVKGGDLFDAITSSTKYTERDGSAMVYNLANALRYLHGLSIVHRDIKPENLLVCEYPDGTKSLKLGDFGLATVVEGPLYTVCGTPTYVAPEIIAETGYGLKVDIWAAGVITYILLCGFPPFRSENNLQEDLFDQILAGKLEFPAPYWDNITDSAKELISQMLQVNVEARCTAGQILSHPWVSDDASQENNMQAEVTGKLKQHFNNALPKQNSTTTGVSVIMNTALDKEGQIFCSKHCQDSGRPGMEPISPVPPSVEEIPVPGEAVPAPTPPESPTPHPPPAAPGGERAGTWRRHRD

[13] = target: T3, Serine/threonine-protein kinase DCLK2 (Homo sapiens); details: at 1 µM
[14] = target: MAP kinase-activated protein kinase 2 (Homo sapiens) (UniProt P49137); details: at 0.1 µM
Chain of MAP kinase-activated protein kinase 2 (Homo sapiens) (P49137 whole entry, looked up): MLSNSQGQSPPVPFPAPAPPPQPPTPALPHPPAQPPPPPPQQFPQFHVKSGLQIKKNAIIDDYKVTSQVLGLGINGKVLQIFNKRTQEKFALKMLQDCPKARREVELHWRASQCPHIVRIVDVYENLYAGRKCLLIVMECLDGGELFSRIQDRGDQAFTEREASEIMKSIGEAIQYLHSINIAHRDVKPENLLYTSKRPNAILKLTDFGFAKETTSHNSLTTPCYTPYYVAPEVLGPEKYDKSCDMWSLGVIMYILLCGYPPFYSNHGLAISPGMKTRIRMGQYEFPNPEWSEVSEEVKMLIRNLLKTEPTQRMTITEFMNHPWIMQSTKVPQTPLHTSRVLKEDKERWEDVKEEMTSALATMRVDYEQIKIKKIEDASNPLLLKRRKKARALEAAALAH

[15] = target: MAP kinase-activated protein kinase 2 (Homo sapiens) (UniProt P49137); details: at 1 µM
[16] = target: MAP kinase-activated protein kinase 3 (Homo sapiens) (UniProt Q16644); details: at 0.1 µM
Chain of MAP kinase-activated protein kinase 3 (Homo sapiens) (Q16644 whole entry, looked up): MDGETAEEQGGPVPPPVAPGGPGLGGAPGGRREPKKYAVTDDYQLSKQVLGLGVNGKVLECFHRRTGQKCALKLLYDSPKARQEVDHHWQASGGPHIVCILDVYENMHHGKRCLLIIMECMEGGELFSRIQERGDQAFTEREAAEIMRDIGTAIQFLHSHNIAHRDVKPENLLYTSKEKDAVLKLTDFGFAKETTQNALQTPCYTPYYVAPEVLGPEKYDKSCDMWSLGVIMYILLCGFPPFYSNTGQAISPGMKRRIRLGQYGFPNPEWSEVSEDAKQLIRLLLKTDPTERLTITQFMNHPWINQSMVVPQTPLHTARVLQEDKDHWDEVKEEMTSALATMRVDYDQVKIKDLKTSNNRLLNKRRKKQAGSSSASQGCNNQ

[17] = target: MAP kinase-activated protein kinase 3 (Homo sapiens) (UniProt Q16644); details: at 1 µM
[18] = target: Serine/threonine-protein kinase MARK1 (Homo sapiens) (UniProt Q9P0L2); details: at 0.1 µM
Chain of Serine/threonine-protein kinase MARK1 (Homo sapiens) (Q9P0L2 whole entry, looked up): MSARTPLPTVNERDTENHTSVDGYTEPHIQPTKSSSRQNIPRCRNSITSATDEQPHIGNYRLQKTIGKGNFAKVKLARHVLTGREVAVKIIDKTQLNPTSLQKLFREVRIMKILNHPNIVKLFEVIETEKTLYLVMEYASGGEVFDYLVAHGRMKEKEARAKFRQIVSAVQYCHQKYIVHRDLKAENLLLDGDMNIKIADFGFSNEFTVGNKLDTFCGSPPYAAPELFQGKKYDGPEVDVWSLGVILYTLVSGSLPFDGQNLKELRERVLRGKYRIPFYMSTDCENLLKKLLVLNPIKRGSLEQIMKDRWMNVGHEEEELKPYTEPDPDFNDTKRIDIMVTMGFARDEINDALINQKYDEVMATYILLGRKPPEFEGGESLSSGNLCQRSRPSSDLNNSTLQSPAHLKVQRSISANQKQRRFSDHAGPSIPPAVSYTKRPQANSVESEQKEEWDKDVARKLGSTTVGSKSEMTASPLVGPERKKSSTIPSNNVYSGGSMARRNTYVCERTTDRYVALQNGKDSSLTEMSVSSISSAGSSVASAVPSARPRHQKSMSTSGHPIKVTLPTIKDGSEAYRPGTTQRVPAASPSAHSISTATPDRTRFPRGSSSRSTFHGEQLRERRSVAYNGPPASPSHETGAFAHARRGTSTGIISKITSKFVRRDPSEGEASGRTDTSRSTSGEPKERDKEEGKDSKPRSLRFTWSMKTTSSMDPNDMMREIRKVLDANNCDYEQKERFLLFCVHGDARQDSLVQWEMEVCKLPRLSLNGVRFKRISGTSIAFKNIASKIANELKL

[19] = target: Serine/threonine-protein kinase MARK1 (Homo sapiens) (UniProt Q9P0L2); details: at 1 µM
[20] = target: MAP/microtubule affinity-regulating kinase 3 (Homo sapiens) (UniProt P27448); details: at 0.1 µM;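 note: mean percent inhibition of MARK3 kinase activity, measured within the GSK PKIS screening panel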
Chain of MAP/microtubule affinity-regulating kinase 3 (Homo sapiens) (P27448 whole entry, looked up): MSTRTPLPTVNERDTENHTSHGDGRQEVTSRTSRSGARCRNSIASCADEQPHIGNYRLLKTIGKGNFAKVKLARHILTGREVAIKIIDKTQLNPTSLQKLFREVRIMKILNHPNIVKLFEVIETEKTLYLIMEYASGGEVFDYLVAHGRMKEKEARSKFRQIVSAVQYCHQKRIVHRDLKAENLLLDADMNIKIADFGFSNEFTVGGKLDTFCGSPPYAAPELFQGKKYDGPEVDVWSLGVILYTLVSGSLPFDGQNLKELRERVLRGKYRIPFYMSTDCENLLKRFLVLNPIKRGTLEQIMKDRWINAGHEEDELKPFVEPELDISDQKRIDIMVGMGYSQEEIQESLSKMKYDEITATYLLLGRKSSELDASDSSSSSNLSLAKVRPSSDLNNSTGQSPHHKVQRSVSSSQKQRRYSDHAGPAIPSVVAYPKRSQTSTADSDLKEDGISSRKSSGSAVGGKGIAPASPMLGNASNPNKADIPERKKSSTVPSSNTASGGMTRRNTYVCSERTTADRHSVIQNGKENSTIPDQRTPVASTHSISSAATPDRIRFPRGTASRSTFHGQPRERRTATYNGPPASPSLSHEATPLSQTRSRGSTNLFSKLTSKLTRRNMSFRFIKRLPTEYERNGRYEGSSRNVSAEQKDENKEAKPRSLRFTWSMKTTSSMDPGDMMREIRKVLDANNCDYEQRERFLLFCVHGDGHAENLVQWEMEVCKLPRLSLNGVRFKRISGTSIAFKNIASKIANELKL

Chain of Calcium/calmodulin-dependent protein kinase type II subunit delta (Homo sapiens) (Q13557 whole entry): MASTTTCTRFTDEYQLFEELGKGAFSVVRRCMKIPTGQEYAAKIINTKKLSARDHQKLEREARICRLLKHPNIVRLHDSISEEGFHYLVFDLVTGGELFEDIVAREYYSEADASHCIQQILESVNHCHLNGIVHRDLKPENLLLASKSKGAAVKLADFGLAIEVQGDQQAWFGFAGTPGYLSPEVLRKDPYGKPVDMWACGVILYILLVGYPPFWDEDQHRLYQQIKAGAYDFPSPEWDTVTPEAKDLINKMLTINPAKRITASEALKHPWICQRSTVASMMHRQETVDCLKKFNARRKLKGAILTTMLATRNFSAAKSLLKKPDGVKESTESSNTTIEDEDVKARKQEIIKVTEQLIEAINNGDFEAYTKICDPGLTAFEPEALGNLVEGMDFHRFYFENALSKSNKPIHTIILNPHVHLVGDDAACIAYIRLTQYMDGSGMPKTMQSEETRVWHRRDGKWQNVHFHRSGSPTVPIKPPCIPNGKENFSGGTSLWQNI

SMILES	inhibition [1]	inhibition [2]	inhibition [3]	inhibition [4]	inhibition [5]	inhibition [6]	inhibition [7]	inhibition [8]	inhibition [9]	inhibition [10]	inhibition [11]	inhibition [12]	inhibition [13]	inhibition [14]	inhibition [15]	inhibition [16]	inhibition [17]	inhibition [18]	inhibition [19]	inhibition [20]
NS(=O)(=O)c1ccc(-c2cc3ccncc3cc2OCc2ccccc2)cc1	2.94%	2.4%	4.59%	-1.16%	2.15%	0.26%	0.12%	2.85%	4.7%	1.1%	1.02%	0.91%	3.41%	1.47%	1.1%	5.12%	6.72%	0.77%	3.63%	-0.26%
COc1cccc(-n2ncc3c(N/N=C/c4ccc(S(C)(=O)=O)cc4)ncnc32)c1	1.01%	1.8%	4.11%	2.57%	0.23%	0.1%	-1.03%	-0.14%	0.05%	-1.65%	-2.35%	-3.49%	-3.25%	-0.57%	-0.87%	-0.21%	-1.31%	0.85%	4.83%	0.34%
Cc1ccc(C(=O)NC2CC2)cc1-c1ccc2[nH]ncc2c1	-2.98%	-2.96%	1.9%	-2.05%	-2.16%	-1.76%	-4.22%	-4.46%	-3.82%	-2.57%	-2.38%	-3.53%	-2.34%	-2.72%	-1.94%	3.22%	18.7%	0.44%	2.83%	1.64%
CCn1c(-c2nonc2N)nc2c(C#CC(C)(C)O)nc(OCCNC)cc21	3.51%	3.94%	7.7%	-0.53%	2.52%	-0.01%	1.87%	3.74%	6.21%	1.77%	-0.74%	-0.8%	-0.85%	1.85%	2.88%	2.43%	3.56%	1.55%	10.3%	0.62%
CN(C)C(=O)O[C@H]1CN[C@H](C#Cc2cc3ncnc(Nc4ccc(OCc5cccc(F)c5)c(Cl)c4)c3s2)C1	1.77%	2.42%	2.41%	1.15%	0.23%	0.86%	2.73%	1.56%	3.31%	1.79%	2.24%	-0.33%	2.04%	1.5%	0.84%	2.84%	2.58%	2.51%	2.11%	2.14%
N#Cc1c(NC(=O)c2ccccc2F)sc2c1CCCC2	-0.29%	-2.56%	1.91%	0.87%	1.11%	-0.69%	-3.66%	-0.83%	-2.63%	-1.42%	-2.35%	-1.75%	0.7%	-1.29%	-0.76%	-0.73%	-1.26%	1.09%	2.84%	-2.32%
Cc1ccc2c(-c3ccnc(Nc4ccc5c(c4)OCCO5)n3)c(-c3ccc(C(F)(F)F)cc3)nn2n1	-1.51%	0.22%	-0.06%	2.15%	0.11%	1.74%	0.1%	-0.69%	-0.6%	2.74%	1.35%	-1.42%	-0.35%	0.41%	-0.12%	2.89%	10.8%	1.39%	2.56%	-1.05%
Cc1cc(O)cc(C)c1/C=C/c1cncc(C(=O)N(C)C)c1	3.57%	3.56%	4.04%	2.13%	0.97%	5.84%	2.96%	-0.15%	0.11%	3.93%	5.28%	3.47%	0.19%	0.52%	0.82%	0.87%	1.23%	1.15%	1.29%	2.67%
COc1ccc(-c2nn3ncccc3c2-c2ccnc(Nc3cccc(C(F)(F)F)c3)n2)cc1	-0.66%	1.66%	0.95%	1.07%	-0.19%	1.85%	-3.09%	2.01%	1.61%	4.24%	2.26%	-0.87%	-1.41%	1.58%	0.39%	7.94%	23.9%	1.45%	3.55%	0.72%
COc1cc(/C=N/Nc2ncnc3c2cnn3C(C)C)ccc1O	0.99%	0.75%	3.93%	0.62%	-1.97%	3.18%	4.84%	0.04%	1.88%	1.63%	0.9%	2.33%	1.29%	0.78%	0.4%	0.97%	0.08%	2.39%	4.77%	0.28%
O=S(=O)(CCOCc1ccc(-c2ccc3ncnc(Nc4ccc(OCc5cccc(F)c5)c(Cl)c4)c3c2)o1)c1ccccc1	-0.9%	0.42%	1.29%	-1.19%	-1.67%	3.34%	2.55%	1.33%	3.09%	1.67%	0.71%	-0.21%	1.2%	0.69%	0.79%	-0.36%	2.16%	-0.2%	2.87%	0.76%
[O-][S+]1CCN(Cc2ccc(-c3ccc4ncnc(Nc5ccc(OCc6ccccc6)c(Cl)c5)c4c3)o2)CC1	-1.1%	0.81%	1.03%	-1.57%	-1.23%	3.06%	-0.08%	1.32%	2.85%	1.85%	0.97%	0.43%	1.8%	1%	0.44%	6.01%	8.71%	1.37%	2.21%	-0.92%
CCS(=O)(=O)c1ccc(OC)c(Nc2nccc(N(C)c3ccc4c(C)n[nH]c4c3)n2)c1	-0.61%	3.29%	6.46%	-1.76%	-2.8%	4.57%	2.19%	3.81%	8.77%	7.35%	4.98%	-0.1%	2.14%	2.62%	1.63%	3.91%	6.4%	2.93%	3.99%	3.81%
CC(C)c1ccc2c(c1)NC(=O)/C2=N/Nc1ccc(S(N)(=O)=O)cc1	0.01%	-0.56%	0.81%	-0.87%	0.54%	-7.82%	0.1%	0.32%	0.01%	-0.88%	-1.66%	-1.85%	-0.66%	-1.01%	-0.9%	-0.68%	-1.45%	-0.84%	0.9%	-3.67%
